Tau fluor counter: counter-screen for tau fibril formation inhibitors; 0.93% of 280,000 active; AID 1463; Potency, µM (highest dose often 57.7 µM); tau K18 P301L Alexa594 fluorescence, heparin fibrillization; further: nearly all actives have a fitted effect of over 55% in size
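Human K18 P301L tau (15 uM unlabeled plus 0.24 uM Alexa 594-labeled, final) in 100 mM sodium acetate pH 7 was mixed with compound and 20 uM heparin and incubated 6 hr at 37 C.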
Tau FP inhib: tau fibrillization inhibition (FP) | 0.39% of 280,000 active | Potency, µM (titrated, usually from 57.7 µM), usual class: inhibitors | K18 P301L tau heparin fibrillization, Alexa594 FP, 6 h | AID 1468 | P10636; further: nearly all actives have a fitted effect of over 55% in size
Target sequence (P10636 561-689 P618L limits assumed): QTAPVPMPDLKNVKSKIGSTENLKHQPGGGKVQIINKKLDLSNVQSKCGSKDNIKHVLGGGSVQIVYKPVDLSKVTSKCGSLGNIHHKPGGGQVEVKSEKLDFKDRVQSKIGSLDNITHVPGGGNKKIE
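Heparin (20 uM) drove fibril formation of recombinant tau K18 P301L, 15 uM unlabeled with 0.24 uM Alexa 594 label, for 6 hr at 37 C in 100 mM sodium acetate pH 7. Fluorescence polarization (555/632 nm) read 1 hr after 30 uM ThT.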
Coupling enz: inhibits coupling enzyme system, counter-screen for aldolase hits | coupling enzyme system counterscreen, AmpLite Red fluorescence | activity change, negative = inhibition, % at 58.2 µM, hits read low | 0.67% of 290,000 active | AID 2472; in the data active means activity change below about -30%
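Counterscreen of the coupled detection system alone, without aldolase: glyceraldehyde-3-phosphate coupling enzymes plus AmpLite Red readout. Compounds at 57.5 uM final, 10 min RT preincubation, 20 min RT reaction, fluorescence 525/598 nm.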
Tau ThT inhib: blocks human tau fibril formation measured by thioflavin T; P10636; recombinant tau K18 P301L (four-repeat tau fragment), heparin-induced fibrillization, ThT fluorescence; Potency, µM (titrated, usually from 57.4 µM), most hits filed as inhibitors; 2.1% of 270,000 active; further: nearly all actives have a fitted effect of over 55% in size
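Tau K18 P301L fragment (15 uM unlabeled plus 0.24 uM Alexa 594-labeled) in 100 mM sodium acetate pH 7 with compound, fibrillization induced by 20 uM heparin for 6 hr at 37 C. Thioflavin T (30 uM) added, fluorescence read after 1 hr (ex 450, em 510 nm).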
KDM4E inh: inhibitors of human JMJD2E histone demethylase | 1.6% of 230,000 active | AID 2147 | B2RXH2 | JMJD2E catalytic domain, FDH-coupled NADH fluorescence (FDH is formaldehyde dehydrogenase) | Potency, µM (doses to about 57.1 µM), most hits filed as inhibitors; active means well fitted inhibition curve with a large enough effect, not every such curve was filed as active; inconclusive means small, poorly fitted or top-dose-only effect, or another doubt; inactive means no such curve, though single readings can be large or run the other way; further: nearly all actives have a fitted effect of over 50% in size
Target sequence (B2RXH2 1-337 limits assumed): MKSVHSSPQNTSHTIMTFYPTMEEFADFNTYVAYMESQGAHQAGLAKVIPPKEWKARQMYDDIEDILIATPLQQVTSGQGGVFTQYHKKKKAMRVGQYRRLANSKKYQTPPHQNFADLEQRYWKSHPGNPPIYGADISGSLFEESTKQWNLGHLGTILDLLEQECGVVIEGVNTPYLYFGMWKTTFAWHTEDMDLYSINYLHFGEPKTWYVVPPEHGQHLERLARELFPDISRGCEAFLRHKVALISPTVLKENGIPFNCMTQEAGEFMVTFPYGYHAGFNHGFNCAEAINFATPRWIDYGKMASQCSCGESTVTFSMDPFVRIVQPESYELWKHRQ
Large screens that a line does not name were inactive; [ ] = remark or other dose. An excerpt weighted towards active compounds, which were near 3% of everything screened. Unless noted, the call rests on the fitted dose curve; in most records, active means well fitted curve in the direction sought with a large enough effect; inconclusive means small, poorly fitted or top-dose-only effect, or another doubt; inactive means no such curve, though single readings can be large; an effect the other way counts as inactive or inconclusive.

COc1ccc(-n2c(=O)c3ccccc3n(Cc3ccccc3C)c2=O)c(OC)c1	none (no result: Coupling enz, KDM4E inh)
COc1cc(NC(C)CCCN)c2ncccc2c1Oc1ccccc1 (configuration not stated)	Coupling enz -30, Tau ThT inhib inconclusive, KDM4E inh inconclusive
Cc1cc(Br)ccc1-n1[nH]c(C)c(C=Nc2cccc3nsnc23)c1=O	Tau fluor counter inconclusive, Tau FP inhib inconclusive, Tau ThT inhib 14µM
COc1cc(Cl)c(C)cc1NC(=O)Cn1cc(S(=O)(=O)N2CCN(c3ccccc3F)CC2)c2ccccc2c1=O	Tau FP inhib inconclusive (no result: Coupling enz, KDM4E inh)
S=C(c1ccc(-c2ccccc2Cl)o1)N1CCOCC1	Tau fluor counter inconclusive, Tau ThT inhib 25µM
COc1cccc(/C=N/Nc2ccc([N+](=O)[O-])cc2)c1O	none (no result: Tau fluor counter, Tau FP inhib, Tau ThT inhib, KDM4E inh)
Cc1nn(-c2ccccc2)c2c1N(CC(=O)N1CCN(c3ccc(F)cc3)CC1)C(=O)CS2	none (no result: Coupling enz, KDM4E inh)
O=C(Nc1ccc(N2CCN(c3ccc(O)cc3)CC2)cc1)Oc1ccccc1	Tau fluor counter 7.9µM[quencher], Tau ThT inhib 5µM, KDM4E inh inconclusive
C=CCCC(=O)Nc1nc(C)c(-c2csc(Nc3cc(Cl)ccc3OC)n2)s1	Tau fluor counter 14µM[quencher], Tau ThT inhib inconclusive
Nc1nonc1-c1nc2ccccc2n1CC(=O)N/N=C/c1ccc(-c2ccccc2C(=O)O)o1	none
O=C(c1ccccc1)N1CCc2cc(CNS(=O)(=O)c3ccccc3Cl)ccc21	none (no result: Coupling enz, KDM4E inh)
Cc1cc([N+](=O)[O-])c(C)cc1-c1ccc(/C=N/NC(=O)c2cccnc2)o1	Tau fluor counter inconclusive, Tau FP inhib inconclusive, Tau ThT inhib 7.08µM
CCOC(=O)C1=C(C)NC(=O)CC1c1cc2c(cc1[N+](=O)[O-])OCO2 (configuration not stated)	Tau fluor counter inconclusive, Tau FP inhib inconclusive, Coupling enz -53, Tau ThT inhib 22µM, KDM4E inh inconclusive
COc1ccc(-c2cn3c(n2)sc2cc(C(=O)NC4CCCc5ccccc54)ccc23)cc1 (configuration not stated)	none (no result: Coupling enz, KDM4E inh)
CN(C)C(=O)c1ccc(NC(=O)Cn2nnnc2-c2ccccc2F)cc1	none (no result: Coupling enz, KDM4E inh)
COc1ccc(/C=N/Nc2nc3ccccc3[nH]2)cc1OC	Tau fluor counter inconclusive, Tau FP inhib inconclusive, Tau ThT inhib 13µM
CCCC1([C@H](O)C/C=C/[C@H]2[C@H](O)CC(=O)[C@@H]2CCCCCCC(=O)OC)CCC1	none (no result: Tau fluor counter, Tau FP inhib, Tau ThT inhib, KDM4E inh)
CC(C)C[C@H](N)CSSC[C@@H](N)CC(C)C	Tau FP inhib inconclusive, Tau ThT inhib 5.01µM (no result: Coupling enz)
COc1ccc(C(=O)/C=C/c2cccs2)c(OC(=O)c2cccc([N+](=O)[O-])c2)c1	Tau fluor counter inconclusive, Tau ThT inhib 4µM
CCCC(=O)N1CCN(c2ccc([N+](=O)[O-])c(NC(C)c3ccccc3)c2)CC1 (configuration not stated)	Tau ThT inhib 14.1µM
S=C(NCCC(c1ccccc1)c1ccccc1)Nc1cccc(Cl)c1	Tau fluor counter 7.1µM[quencher], Tau FP inhib 14µM
CCn1c(Cl)c(C=O)s/c1=N\S(=O)(=O)c1ccccc1	Tau FP inhib 7.08µM, Tau ThT inhib 8.91µM
Cn1c(-c2ccc(S(=O)(=O)N3CCCC3)cc2)csc1=Nc1ccc(Cl)c(Cl)c1	none (no result: Coupling enz, KDM4E inh)
CCc1ccc(NSc2ccccc2[N+](=O)[O-])cc1	Tau fluor counter 14.1µM[quencher], Tau ThT inhib inconclusive
Cc1nc2ccc(N=NC3=C(O)CCCC3=O)cc2s1	Tau ThT inhib 13µM
Cc1ccc2onc(CC(=O)Nc3cccc(C(F)(F)F)c3)c2c1	none (no result: Coupling enz, KDM4E inh)
COc1cccc(-n2cc(C(=O)Oc3cccc(C(F)(F)F)c3)c3ccccc3c2=O)c1	none (no result: Coupling enz, KDM4E inh)
O=C(CCCCn1c(=O)c2ccccc2n(Cc2cccc(F)c2)c1=O)NCc1ccc2c(c1)OCO2	none (no result: Coupling enz, KDM4E inh)
Oc1c(CN2CCc3ccccc3C2)cc(Cl)c2cccnc12	Tau ThT inhib inconclusive, KDM4E inh 22µM
O=C1c2ccc3c4c(ccc(c24)C(=O)N1NC(=O)C(F)(F)F)CC3	KDM4E inh inconclusive
O=C(Nc1cccc(-c2csc(Nc3ccc(Cl)cc3)n2)c1)c1ccccc1	Tau fluor counter 14µM[quencher], Tau ThT inhib 14µM
CCc1ccc(CNC(=O)c2ccc(-n3c(C)cc4c3CCC(C)C4)cc2)cc1 (configuration not stated)	Tau ThT inhib inconclusive (no result: Coupling enz, KDM4E inh)

Screens deposited in PubChem by National Center for Advancing Translational Sciences (NCATS).
